cardiac RTF act – cardiac RTF calcium sensitivity activators, primary screen, biochemical, IANBD-TnC fluorescence, EC20 calcium | Troponin I, cardiac muscle (Homo sapiens) + Troponin T, cardiac muscle (Homo sapiens) + … | IANBD-labeled TnC RTF fluorescence at EC20 calcium; 0% EC20 calcium, 100% full calcium | activation, % at 7.2 µM | hit rate 0.24% among 340,000 | AID 493008, 2010;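 active = activation above the mean over all tested compounds plus 3 SD, cut at about 30% in these data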;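 also: rise in fluorescence read as greater calcium sensitivity of cardiac thin filaments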
C-LANA FP – inhibitors of KSHV C-LANA binding to DNA, primary screen, biochemical, fluorescence polarization, FAM-LBS DNA, MBP-C-LANA, single point; Kaposi's sarcoma herpesvirus LANA C-terminal domain (residues 932-1162) DNA binding; inhibition, % at 9 µM; hit rate 0.078% among 340,000; AID 504423, 2011;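 active = highest replicate inhibition at or above 60% at 9 µM, even if other replicates fall short; inactive = all replicates below 60% inhibition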;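 also: 0% = neutral control wells and 100% = 4 µM acridine orange control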
E coli Lon inh – inhibitors of E. coli Lon protease, primary screen, biochemical, fluorescence polarization; P0A9M0; hit rate 0.42% among 360,000; inhibition, % at 7.94 µM; purified E. coli Lon protease; in the data active = inhibition above about 13%, passing the limit was not always enough;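 also: 0% = enzyme with probe and DMSO and 100% = no enzyme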
Keap1-Nrf2 PPI – Keap1-Nrf2 protein-protein interaction inhibitors, primary screen, biochemical, fluorescence polarization, single point; Keap1 Kelch-Nrf2 peptide fluorescence polarization, 1536-well; Kelch-like ECH-associated protein 1 (Homo sapiens), Q14145; hit rate 0.15% among 340,000; inhibition, % at 9.4 µM; AID 504523, 2011; in the data active = inhibition above about 12%;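 also: human Keap1 Kelch domain with fluorescein labeled Nrf2 9mer peptide probe; 0% = neutral control wells and 100% = peptide positive control; higher means more block of Keap1 binding to Nrf2 peptide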
Target sequence (Q14145 whole entry, looked up, the tested form may be a part): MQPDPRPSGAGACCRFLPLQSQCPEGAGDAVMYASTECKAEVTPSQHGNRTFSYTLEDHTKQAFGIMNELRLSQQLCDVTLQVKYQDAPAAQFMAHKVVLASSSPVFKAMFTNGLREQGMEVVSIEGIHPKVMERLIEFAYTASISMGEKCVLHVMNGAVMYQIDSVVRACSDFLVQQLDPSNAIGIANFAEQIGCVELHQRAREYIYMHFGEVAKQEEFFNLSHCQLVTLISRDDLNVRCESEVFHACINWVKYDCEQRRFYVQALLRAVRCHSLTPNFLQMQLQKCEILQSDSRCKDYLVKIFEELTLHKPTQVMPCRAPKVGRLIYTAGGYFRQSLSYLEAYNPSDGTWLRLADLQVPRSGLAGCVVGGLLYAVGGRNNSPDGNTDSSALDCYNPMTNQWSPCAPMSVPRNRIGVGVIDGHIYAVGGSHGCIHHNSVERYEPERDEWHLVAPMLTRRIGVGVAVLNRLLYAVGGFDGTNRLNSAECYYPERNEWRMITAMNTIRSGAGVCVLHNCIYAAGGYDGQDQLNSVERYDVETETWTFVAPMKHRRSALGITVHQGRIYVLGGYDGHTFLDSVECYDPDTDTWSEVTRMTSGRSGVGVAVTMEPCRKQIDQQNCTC
RTF Ca sens inh – cardiac RTF calcium sensitivity inhibitors, primary screen, biochemical, IANBD-TnC fluorescence, EC70 calcium; Troponin I, cardiac muscle (Homo sapiens) + Troponin T, cardiac muscle (Homo sapiens) + …; IANBD-labeled cardiac RTF, Ca2+ fluorescence; inhibition, % at 7.15 µM; hit rate 0.12% among 340,000; AID 493244, 2011;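 active = inhibition above the mean inhibition of all tested compounds plus 3 SD, cut at about 17% in these data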;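 also: assay run at fixed EC70 calcium of 1.6 mM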
E coli Lon conf – E. coli Lon protease inhibitor retest, confirmation, biochemical, fluorescence polarization; shares compounds with E coli Lon inh; purified E. coli Lon; inhibition, % at 7.94 µM; hit rate 31% among 1,400; in the data active = inhibition above about 16%;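 also: 0% = enzyme with probe and DMSO and 100% = no enzyme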
* = called active by the depositor; i = inactive; ? = inconclusive; · = not tested or not shown; + = active, no number. Shown are actives, neighbours in structure and some others; about 0.82% of the full set was active somewhere.

SMILES	cardiac RTF act	C-LANA FP	E coli Lon inh	Keap1-Nrf2 PPI	RTF Ca sens inh	E coli Lon conf
COc1ccc([C@@H]2C[C@H]3[C@@H](CN2S(=O)(=O)c2ccccc2)C(=O)C[C@@H](c2ccc(OC)cc2)N3S(=O)(=O)c2ccccc2)cc1	·	·	0	·	·	·
O=C(O)CCC1(C(=O)O)OCCc2ccccc21 (stereo not given)	2	0	17*	-9	-2	-2
CCOC(=O)CNc1ccc2c(c1)OCO2	25	38	65*	22*	-31	-4
Nc1[nH]n(-c2c(Cl)cc(Cl)cc2Cl)c(=O)c1N=Nc1ccc(S(=O)(=O)Nc2ncccn2)cc1	-6	-3	21*	-2	3	9
O=C(NC1CCCCCC1)c1cc(S(=O)(=O)N2CCCCC2)ccc1N1CCOCC1	-3	0	-4	1	-3	·
O=C(COC(=O)c1cc(-c2cccc3ccccc23)nc2ccccc12)NC1CCS(=O)(=O)C1 (stereo not given)	21	6	178*	-3	-27	15
CSCCC(NC(=O)COc1ccccc1)C(=O)N1CCN(c2ccccc2O)CC1 (stereo not given)	2	1	71*	-5	-3	-7
COc1cccc(/C(C)=N/Nc2ccc(S(=O)(=O)N3CCCCC3)cn2)c1	-2	0	22*	1	4	4
COc1ccc(OC)c(C(=O)COC(=O)c2cc(C)oc2C)c1	-9	-1	27*	-2	-6	-7
COc1cc(OC)c(C2Nc3ccccc3NC3=C2C(=O)CC(C)(C)C3)cc1OC (stereo not given)	-1	14	17*	4	-10	-8
CCc1nc2ccc(C(=O)N3CCN(S(=O)(=O)CC)CC3)cn2c1N(CC)CCOC	·	·	-10	·	·	·
Cc1ccc2nc(/C(C#N)=C/c3ccc(-c4ccccc4C(=O)O)o3)[nH]c2c1	27	-9	i	-44	-37	·
Cc1ccc(-c2nc3ncccc3o2)cc1NC(=O)c1cccnc1	-7	2	31*	1	1	-8
Cc1ccc(NC(=O)COCC(=O)Nc2ccc(C)cc2)cc1	-3	-1	-7	-1	3	·
COc1ccc2c(c1OC)C(=O)OC2C1c2c(cc3c(c2OC)OCO3)CCN1C (stereo not given)	6	2	4	-2	6	·
O=C(OCCN1C(=O)c2ccccc2C1=O)c1cc(S(=O)(=O)N2CCOCC2)ccc1Cl	4	-1	8	2	-7	·
O=[N+]([O-])c1ccc2oc(/C=C/c3ccc(O)cc3)nc2c1	·	·	-9	·	·	·
Cc1c(NC(=O)CSc2nnc(-c3ccccc3F)o2)c(=O)n(-c2ccccc2)n1C	·	·	-10	·	·	·
Cc1cc2cc(CN3C(=O)c4ccccc4C3=O)ccc2n1C	4	1	25*	-4	-1	14
Cc1ccc2c3c(cccc13)-c1ccccc1C2=O	7	3	40*	-6	-26	20*
O=S(=O)(c1ccc(Br)cc1Cl)N1CCN(CCO)CC1	-1	0	3	-5	-3	·
O=C(O)CN1C(=O)c2cccc3c(Br)ccc1c23	17	-1	-5	-2	0	·
c1ccc(Nc2ccccc2Nc2ccccn2)nc1	6	3	33*	-3	-4	2
Cn1nc([N+](=O)[O-])c(C(C#N)c2nc3ccccc3n2C)c(Cl)c1=O (stereo not given)	6	10	22*	4	-7	33*
ON(CCc1ccccn1)CCc1ccccn1	0	10	38*	8	-12	25*
SMILES	cardiac RTF act	C-LANA FP	E coli Lon inh	Keap1-Nrf2 PPI	RTF Ca sens inh	E coli Lon conf
COC(=O)c1ccc2nc(NC(=O)COC(=O)CSc3nc(C)cc(C)n3)sc2c1	5	1	-3	1	10	·
O=c1c(-c2ccc(Cl)cc2)c[nH]n1-c1ccccc1	-2	0	18*	-2	-5	0
COc1cc(/C=C/C(=O)OCC(=O)NC(=O)NC(C)C)ccc1OCC#N	-2	0	0	2	-7	·
Brc1ccc(C2=CC(c3cccs3)n3ncnc3N2)cc1 (stereo not given)	707*	101*	141*	55*	i	161*
O=C(COC(=O)Cc1ccc(Cl)cc1)NC1CCCC1	4	-2	50*	1	-7	-11
CC(=O)N1CC=C2C(C#N)=C(N)C(C#N)(C#N)[C@H](c3ccoc3)[C@H]2C1	8	13	31*	-7	-19	15
Clc1cccc(-c2nc3ccc(Cl)cn3c2Cc2ccsc2)c1	·	·	20*	·	·	113*
CCn1c2ccccc2nc2cc3c(cc21)c(Cl)c(=O)c1ccccc13	·	·	5	·	·	·
O=C(Nc1ccc(OCc2ccccc2)cc1)Nc1cccnc1	-1	3	6	1	5	·
CCC(CO)Oc1cc(NCc2cccnc2)c2ncn(C(C)C)c2c1 (stereo not given)	-1	3	27*	-5	-18	14
O=C1CCN2C=Nc3cccc4ccc1c2c34	703*	152*	+	140*	i	+
CCOc1cccc(=O)c2c(C)n(-c3ccc(C(=O)O)cc3)c(C)c12	-1	6	-1	-4	-4	·
C=CCOc1cccc(C2C(C(=O)c3ccc(C)o3)=C(O)C(=O)N2c2nccs2)c1 (stereo not given)	9	32	55*	?	-16	126*
COc1ccc(N)c2c1C(=O)c1ccccc1C2=O	-10	-3	4	2	4	·
Clc1cccc(-c2nc3ccc(Cl)cn3c2Cc2ccccc2)c1	·	·	-21	·	·	·
CC(C)=NNc1cnnc2ccc([N+](=O)[O-])cc12	·	·	2	·	·	·
Cc1ccc2nc(N3CCN(C)CC3)c(C=O)c(=O)n2c1	12	4	64*	-8	-16	-1
O=C(OCc1ccccc1)N1CCC2CC1c1ccc(N3CCNCC3)cc12 (stereo not given)	·	·	2	·	·	·
O=C(Cn1cc(C(F)(F)F)ccc1=O)N1CCCc2ccccc21	-3	-1	-3	-2	3	·
N#Cc1c(N2CCCC2)nc(N)c2c(N)nc(N3CCCC3)cc12	7	4	51*	-4	4	0
O=C(NCc1ccccc1)c1cc(C2COCCN2C(=O)c2ccc3c(c2)CCO3)on1 (stereo not given)	·	·	-10	·	·	·
CCOc1ccc(NC(=O)c2cccc(NC3=NC4CS(=O)(=O)CC4S3)c2)cc1 (stereo not given)	3	-2	-14	0	-1	·
CCOC(=O)C1=C(C)NC2=C(C(=O)C(C(=O)OCC)C(c3ccco3)C2)C1c1ccccn1 (stereo not given)	2	1	44*	-3	-5	-1
